According to PubChem BioAssay AID778 (Sanford-Burnham Center for Chemical Genomics, 2007):
Screen size: about 96,000 compounds; about 20,000 (21%) were called active.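 How the source made its calls: active means CYP2C19 inhibition above a set limit at 5 µM in the primary screen (cut at about 50% in these data); inactive means the rest.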 A selection follows.

Biological target: Cytochrome P450 2C19 (Homo sapiens) (UniProt P33261)
Experiment: blockers of cytochrome P450 2C19 activity – biochemical, luminescence, ADME assay, primary screen (AID 778);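 further: plate controls were negative control wells for no effect and 2.5 mM tranylcypromine positive control for full effect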
Settings: CYP2C19 Supersomes, luciferin-H EGE luminescence, 30 min; at 5 µM; stronger effect = higher value

Sequence of Cytochrome P450 2C19 (Homo sapiens) (P33261 whole entry, looked up): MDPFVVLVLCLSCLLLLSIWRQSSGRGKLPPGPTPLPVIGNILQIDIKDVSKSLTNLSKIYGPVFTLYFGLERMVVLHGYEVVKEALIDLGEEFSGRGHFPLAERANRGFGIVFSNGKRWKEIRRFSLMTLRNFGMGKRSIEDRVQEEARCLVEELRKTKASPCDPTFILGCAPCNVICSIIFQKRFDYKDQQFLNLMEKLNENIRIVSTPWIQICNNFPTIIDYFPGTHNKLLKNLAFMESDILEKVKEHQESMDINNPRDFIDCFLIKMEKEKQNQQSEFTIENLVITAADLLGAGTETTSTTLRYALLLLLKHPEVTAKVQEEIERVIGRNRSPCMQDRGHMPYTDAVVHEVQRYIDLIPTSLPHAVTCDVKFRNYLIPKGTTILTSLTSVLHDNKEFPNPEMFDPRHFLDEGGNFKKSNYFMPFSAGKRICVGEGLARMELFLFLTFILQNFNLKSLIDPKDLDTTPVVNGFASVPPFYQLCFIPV

Compound | inhibition
COc1ccc(NS(=O)(=O)c2ccc(NC(=S)NC(=O)CC(C)C)cc2)cc1 | 25.1% (inactive)
COc1ccc(S(=O)(=O)N2CCC(C(=O)N3CCOCC3)CC2)cc1OC | 7.3% (inactive)
CCn1c(C)nc2cc(C(=O)NNS(=O)(=O)c3ccc(C)cc3C)ccc21 | 1.5% (inactive)
O=C(Nc1c(C(=O)N2CCCCC2)cnn1-c1ccccc1)c1ccco1 | -7.8% (inactive)
O=C1NC(c2cc3c(cc2Cl)OCO3)Oc2ccccc21 (stereo not drawn) | 55.5% (active)
CC(=O)NC(Cc1ccc(F)cc1)C(=O)O (stereo not drawn) | -5.1% (inactive)
Cc1ccccc1N1CC(c2nc3ccccc3[nH]2)CC1=O (stereo not drawn) | 81.9% (active)
CCCC(=O)C1=C(N(C)c2ccccc2)CC(C)(C)C(C(=O)OC)C1=O (stereo not drawn) | 14.5% (inactive)
COc1ccc(C(=O)NC(=S)NNC(=O)CCc2ccccc2)cc1 | -0.6% (inactive)
Cn1c(C(=O)NCCN2CCc3ccccc3C2)cc2c(=O)[nH]c3ccccc3c21 | 14.8% (inactive)
Cc1ccc(S(=O)(=O)N2CCCC2C(=O)NCc2ccco2)cc1 (stereo not drawn) | 81.7% (active)
CCCC(NC(=O)c1ccccc1)c1nc2ccccc2n1Cc1ccc(C(=O)OC)o1 (stereo not drawn) | 2.7% (inactive)
O=C(NC1CCCCC1)N1CCc2[nH]c3ccccc3c2C1 | 44.1% (inactive)
Cc1cccc(COc2ccccc2/C=N/Nc2ccc([N+](=O)[O-])cc2)c1 | 16.5% (inactive)
COCCn1c(=S)[nH]c2cc(C(=O)NCCc3ccc(OC)c(OC)c3)ccc2c1=O | 17.7% (inactive)
Cc1cccc(NC(=O)CSc2nnc(NC(=O)CN3CCOCC3)s2)c1 | 0.9% (inactive)
COCCCNC(=O)COc1cc(C)c(Cl)c(C)c1 | 86.2% (active)
C=CCNC(=O)CCCC(=O)NCC=C | 0.1% (inactive)
O=S(=O)(c1ccc(Br)cc1)c1nc(-c2ccccc2)oc1NCc1cccnc1 | 18.4% (inactive)
COCCn1nnnc1CN1CCC(NC(=O)Nc2cccc(OC)c2)CC1 | -0.3% (inactive)
NC(=O)COc1ccc2c3c(c(=O)oc2c1)CCCCC3 | -3.8% (inactive)
CC(NC(=O)c1ccc(Cl)cc1)C(=O)N1CCCCC1 (stereo not drawn) | 77.5% (active)
O=S(=O)(O)c1nc2ccccc2n1Cc1ccc(Cl)cc1 | 2.7% (inactive)
Cc1ccccc1OCC(=O)Nc1ccc(N2CCN(C(=O)C(C)C)CC2)c(Cl)c1 | 42.7% (inactive)
Cc1ccc(Cn2ccc(NC(=O)C3C4CCC(C4)C3C(=O)O)n2)cc1 (stereo not drawn) | 15% (inactive)

Compound | inhibition
COc1ccc(CC(=O)Nc2nc3n(n2)C(c2ccccc2)CC(=O)N3)cc1OC (stereo not drawn) | -4.1% (inactive)
Cc1nc2ccc(S(=O)(=O)NC(C(=O)N3CCCCCC3)C(C)C)cc2s1 (stereo not drawn) | 21.2% (inactive)
CCOC(=O)c1c(NC(=O)CSc2nnc(C)c(=O)[nH]2)sc2c1CCC2 | -11.3% (inactive)
Cc1cnc(NC(=O)CSc2nnc(-c3ccc(Cl)cc3Cl)n2N)s1 | 23.2% (inactive)
COC(=O)c1ccc(OCC(=O)NC(C)(C)C)cc1 | 67.1% (active)
Nn1c(SCC(=O)NC(=O)NC2CCCC2)nnc1-c1ccccc1F | 27.9% (inactive)
c1ccc(-n2ncc3c2ncn2c(C4CCCCC4)nnc32)cc1 | -4.4% (inactive)
O=C(CCN1C(=O)c2ccccc2C1=O)Nc1cccc(F)c1 | 78% (active)
Cn1c(=NC(=O)c2cnccn2)sc2ccccc21 | -2.4% (inactive)
Cc1nc2cc(NC(=O)NCc3ccccc3)ccc2o1 | -8.7% (inactive)
O=C(c1cc(-c2cccs2)on1)N1CCCCC1 | 14.3% (inactive)
Cc1ccccc1N1C(=O)C2ON(c3ccccc3)C(c3ccncc3)C2C1=O (stereo not drawn) | 94.6% (active)
C=CCSc1nc2ccccc2[nH]1 | 66% (active)
CN1c2ccccc2-c2nc3ccccc3n2C1c1ccco1 (stereo not drawn) | 14.2% (inactive)
Cc1ccc(-c2noc(CC(c3ccccc3)c3ccccc3)n2)cc1 | 19.9% (inactive)
CC(=O)Nc1ccc(S(=O)(=O)Nc2nc3n(n2)C(c2ccccc2)CC(=O)N3)cc1 (stereo not drawn) | -6% (inactive)
O=C(COC(=O)CCc1c[nH]c(=O)[nH]1)Nc1ccccc1Cl | -10% (inactive)
Cc1noc(C)c1S(=O)(=O)Nc1ccc(C(=O)O)cc1 | 2.3% (inactive)
O=C(NCCCn1ccnc1)Nc1ccc(Cl)cc1Cl | 97.4% (active)
CCc1nnc(NC(=O)CCC(=O)NCc2ccccc2OC)s1 | -8% (inactive)
Cc1ccc(OCC(=O)Nc2ccc(-c3nc4ncccc4o3)cc2)cc1 | 3.2% (inactive)
COc1ccc(C2C(C(=O)N3CCN(c4ccc(OC)cc4)CC3)c3ccccc3C(=O)N2C)cc1 (stereo not drawn) | 2.6% (inactive)
c1ccc(CCn2nnnc2CN2CCN(C3CCCC3)CC2)cc1 | -12% (inactive)
Cc1ccc(-n2c(SCC(=O)Nc3ccc4c(c3)OCO4)nnc2-c2ccoc2C)cc1 | -13% (inactive)
CCOC(=O)c1ccc(N2C(=O)CC(N3CCC(C(=O)OCC)CC3)C2=O)cc1 (stereo not drawn) | 47.5% (inactive)

Compound | inhibition
Cc1ccc(-n2ncc3c2ncn2nc(-c4ccco4)nc32)c(C)c1 | 4.8% (inactive)
CCc1cc(=O)oc2cc(C)cc(OC(C)C(=O)O)c12 (stereo not drawn) | -4.4% (inactive)
COc1ccc(CCNC(=O)CSc2nnc(-c3cccc(F)c3)o2)cc1OC | 95.8% (active)
O=C(NCC(F)(F)F)Nc1nnc(C(F)(F)F)s1 | -26% (inactive)
CC(NC(=O)C1CCC(CNc2c(N3CCOCC3)c(=O)c2=O)CC1)c1ccccc1 (stereo not drawn) | -2.1% (inactive)
NC(=O)N1CCCC1C(=O)Nc1ccc(Cl)c(Cl)c1 (stereo not drawn) | 54.3% (active)
O=C(Nc1ccc(Cl)c(Cl)c1)N1CC=C(c2ccccc2)CC1 | 28.4% (inactive)
COc1ccc(Nc2nc(Cl)nc(NCc3ccco3)n2)cc1 | 4% (inactive)
COc1ccc2nc(N3CCCC(O)C3)c(C#N)cc2c1 (stereo not drawn) | 42.8% (inactive)
CCOc1cc(/C=N/O)cc(Br)c1OC | 45.6% (inactive)
Cn1c(=NC(=O)C2CC2)sc2cc(F)cc(F)c21 | 13.8% (inactive)
Cn1c(Cc2csc(N)n2)nnc1SC/C=C/c1ccccc1 | 61.6% (active)
CCCCCCSc1nsc(N)n1 | 45.3% (inactive)
CC(C)NC(=O)CSc1ccccc1C(=O)NCc1ccc2c(c1)OCO2 | 33.8% (inactive)
Cc1cc(C)nc(NC2=NCC(=O)N2c2ccc(Cl)cc2)n1 | 4.3% (inactive)
Clc1cccc(-c2nc3nc4ccccc4nc3n2Cc2ccco2)c1 | 1.8% (inactive)
Cc1nn(C)c(Oc2ccc(Cl)cc2)c1C=O | 27.7% (inactive)
Cc1ccc(F)cc1NC(=O)c1cccc(N(C)C)c1 | 8.6% (inactive)
N#C/C(=C(\O)CCl)c1nnc2n1CCCCC2 | 3.5% (inactive)
Cc1ccc2oc(=O)c3cnn(CC(=O)N(Cc4ccco4)C4CCCCC4)c3c2c1 | 7.4% (inactive)
COCCN1Cc2cccc(C(=O)Nc3ccccc3OC)c2C1=O | 34.9% (inactive)
CCC1Oc2ccc(Cl)cc2N(CC(=O)O)C1=O (stereo not drawn) | -3.7% (inactive)
C=C(C)Cn1c(C)cc(C)c(S(=O)(=O)c2ccccc2C)c1=O | 19.6% (inactive)
O=C(NC1CCCC1)c1ccc(Br)s1 | 71.3% (active)
CCOc1ccc(S(=O)(=O)Nc2ccc(S(=O)(=O)Nc3cc(OC)ccc3OC)cc2)cc1 | 91.8% (active)

Compound | inhibition
O=C(Oc1ccc(-c2nc(-c3ccccn3)no2)cc1)c1ccccc1 | 99.5% (active)
CC(C)n1c(C(O)c2ccccc2)nc2ccccc21 (stereo not drawn) | 67.7% (active)
OCCNc1nc2ccccc2[nH]1 | -4.7% (inactive)
CCOc1c(N2CCCCC2)c(=O)c1=O | -3.9% (inactive)
CCCOc1ccc(N2C(=O)CC(N(CCc3ccc(S(N)(=O)=O)cc3)C(C)=O)C2=O)cc1 (stereo not drawn) | -16.6% (inactive)
Cc1ccc(-c2cnc(NC(=O)CCC(=O)N(C)Cc3ccccc3)n2C)cc1 | 1% (inactive)
CCC1(C)Cc2c(sc3[nH]c(=S)n(Cc4ccccc4)c(=O)c23)CO1 (stereo not drawn) | 9.8% (inactive)
Clc1ccc(-n2nnnc2CN2CCCCC2)cc1Cl | 27.7% (inactive)
CCc1ccc(CNC(=O)CCc2nc(-c3cccs3)no2)cc1 | 37.6% (inactive)
O=C1CSC(c2ccc(Cl)cc2)N1 (stereo not drawn) | 13.7% (inactive)
O=C(Nc1ccc2c(c1)OCCO2)C1CCCN(c2ncccn2)C1 (stereo not drawn) | 1.1% (inactive)
CCCC(=O)Nc1ccc(Cl)c(NC(=O)c2ccc(Br)o2)c1 | 12.5% (inactive)
O=c1oc2c(Cl)cc(Cl)cc2cc1-c1nnc(Nc2ccccc2F)s1 | -3.7% (inactive)
CCOC(=O)c1[nH]c2ccc(C)cc2c1N=C(C)N(C)C | -13% (inactive)
CCCCOc1ccc(Cl)cc1CSc1nncn1N | 86.7% (active)
COC(=O)N1CN(C(=O)OC)CN(C(=O)OC)C1 | -10.2% (inactive)
CC(=O)Nc1ccc(S(=O)(=O)N2CCN(CCCOc3cc(C)ccc3C)CC2)cc1 | 84.1% (active)
Fc1ccc2nc(N3CCCCC3)sc2c1 | 39.9% (inactive)
CCCOc1ccccc1C(=O)NCCCC(=O)O | 9.9% (inactive)
O=C(NCc1ccco1)c1ccc(Cn2c(=O)c3sccc3n(Cc3ccc(F)cc3)c2=O)cc1 | 79.8% (active)
Cc1ccsc1C(=O)OCC(=O)c1cc2ccccc2o1 | 44.1% (inactive)
COc1ccc(-c2cn(-c3ccc(C)cc3)c(=O)n2CC(=O)Nc2ccc(OC)c(OC)c2)cc1 | 16.2% (inactive)
Cc1ccc(SCC2=NNC(=O)C2)cc1 | 7.6% (inactive)
